According to PubChem BioAssay:

Target: Calmodulin-1 (Homo sapiens) (UniProt P0DP23)
Experiment: CALM1 binders on microarrays, EGTA buffer, profiling panel, biochemical, small-molecule microarray, Cy5-labelled CALM1 (AID 1111);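 also: labelled calmodulin applied in Tris saline Tween buffer holding calcium plus EGTA and DTT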
Conditions: Cy5-CALM1 binding fluorescence, higher = more signal

| SMILES | composite z-score |
| --- | --- |
| COc1ccc([Si](C)(C)[C@@H]2[C@@H](CC(=O)N3Cc4ccccc4C[C@H]3CO)O[C@]3(C(=O)N(C)c4ccccc43)[C@H]2C)cc1 | 0.617 |
| O=C(N1CCCCC1)[C@@]1(CCS(=O)(=O)c2ccccc2)COC(c2ccc(OCCCO)cc2)=N1 | 0.695 |
| O=C1NC(=O)C2C1C=CC(C(O)CCc1ccccc1)N2Nc1ccc(Cl)cc1Cl (stereo not given) | 1.54 |
| C=CCC(OC(C)=O)[C@@H]1[C@@H](N(Cc2cc3ccccc3o2)C(=O)c2ccc(-c3ccccc3)cc2)c2cc(OCCCO)ccc2N1C(=O)c1ccc2ccccc2c1 (stereo not given in full) | 0.137 |
| CCOC(=O)C[C@H]1[C@H](OC(=O)Cc2ccc3c(c2)OCO3)[C@@H](NC(=O)Cc2ccc(OC)cc2)c2cc(OCCCO)ccc2N1C(=O)c1ccc2ccccc2n1 | -0.22 |
| COC(=O)c1c2oc(c1C(=O)OC)C(=O)N(Cc1ccccc1)Cc1cn(nn1)C[C@H](Cc1ccccc1)NC(=O)N[C@H](CO)CC2 | -0.201 |
| NC(N)=NCCCn1cc(CNC(=O)[C@@H](N)Cc2ccccc2)nn1 | -0.806 |
| NC(=O)N1C(=O)C2C(C1=O)C1C=C(CCCO)C2C(c2cccs2)N1Cc1cccc(OC(F)(F)F)c1 (stereo not given) | 0.155 |
| CCOC(=O)C[C@H]1[C@H](OC(=O)c2cc3ccccc3oc2=O)[C@@H](NC(=O)Cc2ccc(OC)cc2)c2cc(OCCCO)ccc2N1C(=O)c1ccc2ccccc2n1 | -0.0597 |
| COCCOC(=O)N1C(=O)[C@@]2(c3cc(C#CC4=CCCCC4)ccc31)[C@H](c1ccc(OCCO)cc1)N1[C@H](c3ccccc3)[C@H](c3ccccc3)OC(=O)[C@H]1[C@@H]2C(=O)NC[C@H](O)c1ccccc1 | 0.868 |
